This excerpt belongs to a sample that is enriched for hits.
DUX4 inh – DUX4-mediated transcription inhibition; 293T-iDUX4 ZSCAN4-Gaussia luciferase reporter, 24 h; active compounds read low; activity change, negative = inhibition, % (no concentration beside the values); 37,000 tested, 0.8% active;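 active = mean inhibition of at least 10% in the main channel, exceeding the control channel by a set limit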
Of the large screens only hits and unclear results are named; the others gave an inactive call; ! = not confirmed by another sample.

COc1ccc2c3c(n(C)c2c1)[C@@H](CO)NCC31CN(Cc2ccc(-c3ccccn3)cc2)C1	none
COc1ccc2c3c([nH]c2c1)[C@H](CO)N(Cc1ccccc1F)CC31CCN(S(C)(=O)=O)CC1	none
C/C=C/c1ccc([C@@H]2[C@@H](CO)N3CCCCN(S(=O)(=O)c4ccc(F)cc4)C[C@@H]23)cc1	none
CC(C)C#Cc1ccc([C@@H]2[C@@H](CO)N3CCCCN(C(=O)c4ccc(F)cc4)C[C@H]23)cc1	none
OC[C@H]1[C@@H](c2ccc(C#Cc3ccccc3F)cc2)[C@@H]2CN(Cc3cncnc3)CCCCN12	none
Fc1ccc(-c2ccc(C3[C@@H]4CN(Cc5cccc(F)c5)C[C@H]3N4)cc2)cc1 (stereo partly drawn)	DUX4 inh -36!
Cc1cccc(S(=O)(=O)N(C)C[C@@H]2OCc3ccccc3-c3c(n(C)c4ccccc34)C(=O)N([C@@H](C)CO)C[C@H]2C)c1	DUX4 inh -53.0
C[C@H](CO)N1C[C@H](C)[C@@H](CN(C)S(C)(=O)=O)OCc2ccccc2-c2c(n(C)c3ccccc23)C1=O	none
O=C(C[C@H]1C[C@@H]2c3cc(NC(=O)Nc4ccccc4F)ccc3O[C@@H]2[C@@H](CO)O1)NCc1ccccn1	none
Cc1ccc(S(=O)(=O)N2CC[C@H]3[C@@H](CO)N(C)c4ccc(C#Cc5cccnc5)cc4[C@H]32)cc1	none
CC(=O)N1C[C@H]2[C@@H](c3ccccc31)[C@@H](CO)N2C(=O)c1ccc(F)cc1	none
C[C@H](CO)N1C[C@H](C)[C@@H](CN(C)S(=O)(=O)c2cccc(C#N)c2)OCc2ccccc2-c2c(n(C)c3ccccc23)C1=O	none
CCCN1[C@@H]2c3ccc(-c4ccncc4)c(=O)n3C[C@H]1[C@H](CO)[C@H]2C(=O)NCC1CC1	none
COc1ccc2c3c(n(C)c2c1)[C@H](CO)NCC31CN(Cc2ccccc2Cl)C1	none
CC=Cc1ccc2n(c1=O)C[C@H]1[C@H](CO)[C@@H](C(=O)N(C)C)[C@@H]2N1CC1CCCCC1 (mixture of isomers)	none
COc1cccc(CN2CC3(CCN(C)CC3)c3c([nH]c4cc(OC)ccc34)[C@@H]2CO)c1	none
COc1ccc(S(=O)(=O)N[C@@H]2CC[C@H](CC(=O)O)O[C@@H]2CO)cc1	none
COc1ccc(C#Cc2ccc([C@H]3[C@H](CO)N4CCCCN(Cc5ccccc5F)C[C@@H]34)cc2)cc1	DUX4 inh -21.2
CC(C)(O)C#Cc1ccc([C@H]2[C@@H](CO)N3CCCCN(C(=O)c4ccc(F)cc4)C[C@@H]23)cc1	none
C[C@@H]1CN([C@H](C)CO)C(=O)c2c(c3ccccc3n2C)-c2ccccc2CO[C@@H]1CN(C)S(=O)(=O)CC(F)(F)F	none
C[C@H]1CN([C@@H](C)CO)C(=O)c2c(c3ccccc3n2C)-c2ccccc2CO[C@H]1CN(C)S(=O)(=O)CC(F)(F)F	none
C[C@@H]1CN([C@@H](C)CO)C(=O)c2cc(N(C)C)ccc2O[C@@H](C)CCCCO[C@@H]1CN(C)C(=O)Nc1ccc(C(F)(F)F)cc1	none
COc1ccc(NC(=O)N(C)C[C@H]2Oc3c(NC(=O)c4ccncc4)cccc3C(=O)N([C@@H](C)CO)C[C@H]2C)cc1	none
COc1cc(CN2CC3(CCN(C(=O)NC(C)C)CC3)c3c(n(C)c4cc(OC)ccc34)[C@@H]2CO)cc(OC)c1	none
COc1ccc2c3c([nH]c2c1)[C@@H](CO)N(Cc1ccccc1Cl)CC31CCN(C(=O)C2CC2)CC1	DUX4 inh -21
COCCNC(=O)C[C@H]1CC[C@@H]2[C@H](COC[C@@H](O)CN2C(=O)Nc2ccccc2OC)O1	none
O=C(C1CCOCC1)N1CC(=O)N2[C@H](CO)[C@H](c3ccc(C#Cc4cccc(F)c4)cc3)[C@@H]2C1	none
COc1ccc2c3c(n(C)c2c1)[C@H](CO)N(C(C)=O)CC31CN(C(=O)c2ccccc2)C1	DUX4 inh -30
N#C[C@@H]1[C@H](c2ccccc2)[C@H](CO)N1C(=O)CCN1CCCCC1	none
COc1ccc2c3c([nH]c2c1)[C@@H](CO)N(Cc1ccc(Cl)cc1)CC31CCN(C(=O)CN(C)C)CC1	none
C[C@@H]1CN([C@H](C)CO)C(=O)c2cc(-c3ccccc3)cnc2O[C@H]1CN(C)C(=O)c1ccccn1	none
CC(C)(O)C#Cc1ccc([C@@H]2[C@@H](CO)N3CCCCN(C(=O)c4ccc(F)cc4)C[C@H]23)cc1	none
COc1ccc2c3c([nH]c2c1)[C@@H](CO)N(C(=O)c1ccccn1)CC31CCN(C(=O)C2CC2)CC1	none
C[C@H](CO)N1C[C@H](C)[C@H](CN(C)S(=O)(=O)c2ccc(-c3ccccc3)cc2)OCc2cn(nn2)CCCC1=O	none
CCCNC(=O)C[C@H]1CC[C@@H]2[C@H](COC[C@H](O)CN2C(=O)Nc2ccccc2OC)O1	none
Cc1cccc(S(=O)(=O)N(C)C[C@H]2OCc3ccccc3-c3c(n(C)c4ccccc34)C(=O)N([C@H](C)CO)C[C@H]2C)c1	DUX4 inh -28.5
COc1ccc(S(=O)(=O)Nc2ccc3c(c2)C(=O)N([C@H](C)CO)C[C@@H](C)[C@@H](CN(C)C(=O)c2ccncc2)OCCCC[C@@H](C)O3)cc1	none
O=C(c1cccc(F)c1)N1CCCCN2[C@H](C1)[C@@H](c1ccc(/C=C/c3ccccc3)cc1)[C@@H]2CO	DUX4 inh -41.1
O=S(=O)(c1ccccc1)N1CCCCN2[C@@H](CO)[C@H](c3ccc(C#CC4CCCC4)cc3)[C@@H]2C1	none
COc1ccc2c3c(n(C)c2c1)[C@@H](CO)N(C(=O)c1ccccc1)CC31CN(C(C)=O)C1	none
COc1ccc2c3c(n(C)c2c1)[C@H](CO)NCC31CN(Cc2ccc(Cl)cc2)C1	DUX4 inh -48
CO[C@H]1CN(C)C(=O)c2ccc(NC(=O)c3cnccn3)cc2OC[C@@H](C)N(C(=O)C2CC2)C[C@H]1C	none
OC[C@H]1[C@@H](c2ccc(C#Cc3ccccc3F)cc2)[C@H]2CN(Cc3cncnc3)CCCCN21	none
O=C(CN1CCOCC1)N1C[C@@H]2N[C@H](C1)C2c1ccc(-c2ccccc2)cc1 (stereo partly drawn)	none
CN1c2ccc(Br)cc2[C@H]2[C@H](CCN2C(=O)Nc2cc(F)ccc2F)[C@H]1CO	none
C[C@@H]1CN([C@@H](C)CO)C(=O)c2cc(NS(=O)(=O)c3ccc(Cl)cc3)ccc2O[C@@H](C)CCCCO[C@@H]1CN(C)C(=O)Nc1ccc(C(F)(F)F)cc1	none
O=C(CN1CCOCC1)N1CCCCN2[C@H](C1)[C@@H](c1ccc(/C=C/c3ccccc3)cc1)[C@@H]2CO	none
Cn1cnc(CCNC(=O)C[C@@H]2CC[C@H]3[C@@H](COC[C@@H](O)CN3C(=O)Nc3ccccc3)O2)c1	none
COc1ccc2c3c(n(C)c2c1)[C@H](CO)N(C)CC31CN(C(=O)c2ccccc2F)C1	DUX4 inh -32
COc1cccc(CN2[C@@H]3CNC[C@H]2[C@H]3c2ccc(-c3ccccc3OC)cc2)c1	none
CC(C)C#Cc1ccc([C@H]2[C@@H](CO)N3C(=O)CN(C(=O)c4ccc5c(c4)OCO5)C[C@H]23)cc1	none
COc1ccc2c3c(n(C)c2c1)[C@H](CO)N(C)CC31CN(C(=O)c2cccnc2)C1	none
C[C@@H](NC(=O)C[C@H]1CC[C@@H](NC(=O)Cc2ccccn2)[C@H](CO)O1)c1ccccc1	none
O=C(C1CCCC1)N1C[C@@H]2N[C@H](C1)C2c1ccc(-c2ccncc2)cc1 (stereo partly drawn)	DUX4 inh -28!
